# In the library only some 3.4% were active in any assay of this set; here they are far more common.
# Wnt bcat act: activators of Wnt/beta-catenin signaling | Wnt/beta-catenin reporter cell assay, activator, plate reader | activation, % at 9.35 µM | 1.2% of 300,000 active; in the data active = activation above about 30%, passing the limit was not always enough; inconclusive = no clear call, values can overlap the other calls;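 note: 0% = neutral control wells and 100% = positive control wells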
# HIV Env fusion: inhibitors of HIV Env-mediated cell fusion | HeLa-JRFL Env/CEM21 cell fusion, luciferase | inhibition, % at 12.3 µM | 1.1% of 360,000 active | AID 651610;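 active = mean replicate inhibition score of at least 50 and every replicate individually at or above 50; inconclusive = only one of the two criteria met; inactive = mean below 50 and not all replicates reaching 50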;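 note: 0% = plate neutral controls and 100% = maraviroc near 300 nM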
# MITF TRPM1 HTS: activators of MITF-driven TRPM1 promoter activity in SK-MEL-5 cells | SK-MEL-5 TRPM1-promoter luciferase, 24 h; % of positive control, neutral wells = 0 | activation, % at 12.5 µM | 0.75% of 300,000 active;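 active = mean activation of at least 80% with every replicate also reaching 80%; inconclusive = mean reaches 80% but some replicate falls short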;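 note: 0% = neutral control wells and 100% = parthenolide positive control wells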
# miR-122 sensor: inhibitors of miR-122 in Huh7 cells; Huh7 miR-122 Renilla luciferase sensor, 48 h; neutral wells = 0, positive control = 100; activation (reporter increase), % at 12.5 µM; 0.3% of 340,000 active; AID 602342;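 active = mean replicate activation score at least 90 and every replicate individually at or above 90; inconclusive = only one of the two criteria met; inactive = neither criterion met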;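 note: higher luciferase means less miR-122 activity so hits act as miR-122 inhibitors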
# esBAF inh: SWI/SNF esBAF complex inhibition; mouse ES cells, Bmi1-luciferase knock-in reporter, 24 h; 100% = twice the neutral-well signal; reporter increase, % at 12.5 µM; 2% of 350,000 active; in the data active = activation above about 40%; inconclusive = no clear call, values can overlap the other calls;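 note: 0% = median of the plate's neutral control wells and 100% = double that signal; a rise in the Bmi1 reporter signal indicates esBAF inhibition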
# Starred values were filed as active, the others as inactive; ? = inconclusive; nt = not tested or not shown; [ ] = dose if it differs, or a comment.
SMILES,Wnt bcat act,HIV Env fusion,MITF TRPM1 HTS,miR-122 sensor,esBAF inh
CS(=O)(=O)Nc1cccc(-c2cnc3ccccc3n2)c1,15.5,-57.0,98.0*,nt,32.1
CCOc1ccc(OCC)c(NC(=O)CN2CCN(c3cccc(C)c3)CC2)c1,nt,nt,-2.9,-0.9,-11.8
CC1CCCN(C(=O)c2sc3cc([N+](=O)[O-])ccc3c2Cl)C1 (configuration not stated),nt,nt,36.1,-3.5,46.3*
CCCn1nc2cc(C(=O)NCCc3cccs3)ccc2c1OCC,18.5,nt,70.9,1.3,72.1*
CCCCNS(=O)(=O)c1ccc2nc(SCC(N)=O)[nH]c2c1,1.4,16.3,-0.8,153.0*,-7.0
O=C(COc1cc(Cl)ccc1Cl)Nc1ccc2c(c1)CCC2,5.7,5.5,27.6,nt,nt
OCCNc1c2ccccc2nc2c(F)c(F)c(F)c(F)c12,251.3*,-122.5,-80.9,nt,nt
COc1cccc(-c2ccc([C@H]3[C@@H](CO)N4C(=O)CN(C(=O)C5CCCC5)C[C@@H]34)cc2)c1,nt,21.6[16.7 µM],nt,nt,nt
C[C@H](CO)N1C[C@H](C)[C@@H](CN(C)C(=O)c2ccccc2)OCCCC[C@H](C)Oc2ccc(NC(=O)Nc3ccc(C(F)(F)F)cc3)cc2C1=O,nt,-27.2[16.7 µM],nt,10.4[16.7 µM],2.3
COc1ccc(CCNC(=O)c2cc(-c3ccco3)on2)cc1OC,103.4*,-163.5,-25.4,nt,nt
O=C(Nc1ccc(NC(=O)c2cccs2)cc1)c1ccc(Br)o1,nt,nt,-4.7,-4.1,nt
CCC(C)N1C(=O)S/C(=C/c2ccc(N3CCOCC3)cc2C)C1=O (configuration not stated),0.9,-2.8,90.8*,nt,nt
C[C@H]1CN([C@@H](C)CO)C(=O)c2cc(C#CCc3ccccc3)cnc2O[C@@H]1CN(C)Cc1ccc(C(=O)O)cc1,nt,-23.6[16.7 µM],nt,-10.2[16.7 µM],1.5
Cc1ccc(NC(=O)Nc2ccc3c(c2)nc(C)n3C)cc1,nt,-29.1,9.5,nt,nt
CCOC(=O)c1c(C)[nH]c(C=Nc2ccc(OC)cc2)c1O,2.0,nt,63.6,12.4,?
COc1ccc(C2CC(c3ccc4ccccc4c3)=NN2C(=O)CNC2CCCCC2)cc1 (configuration not stated),-2.5,-13.9,0.3,nt,nt
O=C(Cc1cccs1)N/N=C/C(Cl)=C/c1ccccc1,?,-19.2,77.8,nt,nt
CSCCC(Nc1ncnc2ccc(Br)cc12)C(=O)O (configuration not stated),nt,5.2,-6.9,-2.3,3.2
Nc1cc(=O)[nH]c(SCCSc2cc(Cl)ccc2Cl)n1,-12.7,69.2*,-47.9,-1.5,-9.1
Nc1nc2ccccc2cc1-c1cccs1,20.1,-50.9,90.2*,4.8,?
CCOC(=O)[C@@H]1[C@H]2COc3ccc(Br)cc3[C@@H]2N2C(=O)N(c3ccccc3)C(=O)[C@@]12C,-0.7,86.8*,2.2,nt,-17.8
c1csc(-c2ccc(N3CCOCC3)nn2)c1,33.5*,-2.3,1.4,-0.4,-41.4
Cc1ccc2cc(CN(Cc3ccco3)S(=O)(=O)c3c(C)ccc4nsnc34)c(=O)[nH]c2c1,nt,nt,-6.8,-1.3,-5.3
Cc1nn(-c2ccccc2)c(/N=C/c2ccccc2O)c1-c1ccccc1,129.0*,-23.7,55.9,nt,nt
COCc1cn(CC[C@H]2CC[C@@H](NC(=O)Nc3ccc4c(c3)OCO4)[C@H](CO)O2)nn1,nt,-0.2[16.7 µM],nt,nt,-2.4
SMILES,Wnt bcat act,HIV Env fusion,MITF TRPM1 HTS,miR-122 sensor,esBAF inh
Brc1ccc(COc2cccc3cccnc23)cc1,11.8,-34.5,nt,-3.9,71.0*
CC1=CC(=C2C(=O)c3ccccc3C2=O)C=C(C)N1C,nt,nt,51.6,nt,nt
CC(C)C#Cc1ccc([C@H]2[C@@H](C#N)N(C(=O)C3CC3)[C@@H]2CO)cc1,nt,26.3[16.7 µM],nt,nt,2.0
COc1nc(C)nc2c1sc1nc3c(cc12)COC(C)(C)C3,nt,nt,?,2.6,26.3
COCCNC(=O)C[C@H]1CC[C@@H](NC(=O)NC2CCCC2)[C@@H](CO)O1,nt,-18.5[16.7 µM],nt,-1.4[16.7 µM],-5.0
CCOc1ccccc1OCCOCCOc1ccccc1[N+](=O)[O-],6.3,6.8,3.1,nt,nt
Cc1ccc(C(=O)Nc2ccccc2Oc2ccccc2)o1,-1.2,0.1,-4.8,7.8,nt
CCc1ccc(NCc2nc3ccccc3c(=O)[nH]2)cc1,34.7*,-248.7,21.4,-1.5,3.1
CNc1cccc(-c2ccc(C(C)=O)s2)n1,-1.5,-35.3,nt,-5.2,52.7*
CN(C)C(=O)C[C@H]1C[C@H]2c3cc(NC(=O)C4CCOCC4)ccc3O[C@H]2[C@H](CO)O1,nt,1.9[16.7 µM],nt,-6.4[16.7 µM],-3.2
COc1ccccc1-c1ccc2c(c1)C(C)(Cc1cccc(F)c1)C(=O)N2 (configuration not stated),-2.1,73.2*,nt,-7.2,5.8
COc1cccc(S(=O)(=O)N(C)C[C@H]2Oc3cc(C#CCC(C)C)ccc3S(=O)(=O)N([C@H](C)CO)C[C@H]2C)c1,nt,72.9*[16.7 µM],nt,39.6[16.7 µM],3.5
O=C(NCCc1ccccc1)c1cc(-c2ccco2)on1,141.3*,nt,-9.8,nt,36.8
CSCCC(NC(=O)c1ccccc1)C(=O)NCCc1ccccc1 (configuration not stated),0.9,3.8,6.0,nt,-0.4
CC(NC(=O)c1cc(S(=O)(=O)N(C)C)ccc1N1CCCC1)C1CC2CCC1C2 (configuration not stated),-3.8,71.5*,-4.7,nt,nt
Cc1ccccc1NC(=O)c1cc2ccccn2n1,59.2*,-30.6,62.4,nt,nt
COC(=O)c1ccc(NC(=O)C(=O)NCC2CCCO2)cc1 (configuration not stated),13.9,-15.1,14.3,-11.3,45.2*
CCC(=O)Nc1ccc2c(c1)C(=O)N(C)C[C@H](OC)[C@H](C)CN(C(=O)C1CC1)[C@@H](C)CO2,nt,nt,nt,nt,-4.5
Cc1cc(NCc2ccccn2)n2ncc(-c3ccccc3)c2n1,55.8*,-111.8,nt,-20.1,51.5*
Cc1c2cnn(CC(=O)O)c(=O)c2c(C)n1Cc1ccccc1,-5.1,-37.4,nt,0.9,-1.2
O=S1(=O)c2ccc(Br)cc2N2CCC[C@H]2CN1Cc1ccccc1,-3.7,18.0,-18.7,140.0*,-3.9
CC(C)C[C@H](NC(=O)c1[nH]cnc1C(=O)N[C@@H](Cc1ccccc1)C(=O)OC(C)(C)C)C(=O)OCc1ccccc1,-19.5,58.5*,1.2,4.4,14.5
Cc1ccc(C(=O)Nc2nc(=O)n(C(=O)c3ccccc3C)s2)cc1,nt,nt,22.0,-1.0,60.2*
COc1ccc(C(=O)NCC(=O)OCC(=O)c2c[nH]c3ccccc23)cc1,1.1,-19.0,nt,-10.2,1.3
C[C@@H]1CN([C@@H](C)CO)C(=O)c2cccc(NS(=O)(=O)c3cccs3)c2O[C@@H]1CN(C)S(=O)(=O)c1cccs1,nt,-6.2[16.7 µM],nt,-6.2[16.7 µM],1.6
O=C(C[C@H]1CC[C@@H](NC(=O)C2CC2)[C@@H](CO)O1)NCCCN1CCOCC1,nt,-1.5[16.7 µM],nt,1.7[16.7 µM],-1.7
O=C(O)C1CC(c2ccccc2)=Nc2ccccc2S1 (configuration not stated),-1.9,-3.1,51.0,26.7,51.5*
